Only some compounds are listed: those with a hit (about 2.4% of all), similar ones and a draw of the others.
D2 PAM-1 = human D2 receptor positive allosteric modulation; P14416; hit rate 0.23% among 360,000; DiscoveRx D2 beta-arrestin cells, luminescence, 90 min; 100% = 57 uM dopamine signal; potentiation, % (concentration not given with the values); in the data active = potentiation above about 50%; inconclusive = mostly about 30% to 49%
Target sequence (P14416 whole entry, looked up): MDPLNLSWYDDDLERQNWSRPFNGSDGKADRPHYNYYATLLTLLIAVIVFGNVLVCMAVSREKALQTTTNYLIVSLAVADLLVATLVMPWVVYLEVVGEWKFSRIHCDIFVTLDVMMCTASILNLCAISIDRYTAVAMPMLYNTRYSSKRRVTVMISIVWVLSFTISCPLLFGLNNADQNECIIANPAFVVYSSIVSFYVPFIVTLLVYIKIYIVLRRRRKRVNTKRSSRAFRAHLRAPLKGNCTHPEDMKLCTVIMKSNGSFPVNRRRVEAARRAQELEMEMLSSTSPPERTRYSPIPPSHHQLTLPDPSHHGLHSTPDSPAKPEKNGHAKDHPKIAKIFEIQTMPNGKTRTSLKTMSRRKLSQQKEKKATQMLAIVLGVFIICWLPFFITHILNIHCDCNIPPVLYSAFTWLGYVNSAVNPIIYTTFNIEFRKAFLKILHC
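D2 cells co-treated with compound plus 50 nM dopamine (EC20) for 90 min at 37 deg C to detect potentiation. Beta-arrestin recruitment was read as enzyme-fragment luminescence after 1 h at ambient temperature. Full response was set by 57 uM dopamine.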
D2 ag-1 = activates the human D2 dopamine receptor; DiscoveRx PathHunter D2 beta-arrestin, luminescence, 90 min; 100% = 57 uM dopamine signal; hit rate 0.084% among 360,000; activation, % (concentration not given with the values); AID 624465; P14416; in the data active = activation above about 40%; inconclusive = between about 15% and that limit
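DiscoveRx PathHunter D2 beta-arrestin cells (2,100/well) attached overnight, then compound-stimulated 90 min at 37 C in HBSS/10 mM HEPES/0.1% Tween-20 buffer; beta-galactosidase complementation read by luminescence after 1 h at ambient temperature. Dopamine 57 uM final (EC100) as control.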
D2 ag-2 = D2 dopamine receptor (human) agonism; P14416; hit rate 0.53% among 340,000; HEK293 T-REx D2 cells, calcium flux agonist mode; activation, % at 2 µM;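 active = activation over 3 SD above normal in the single-dose calcium agonist read, cut at about 30% in these data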; note: 0% is about no effect
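Tetracycline-induced HEK293 Trex cells with D2 receptor force-coupled to calcium signaling, plated overnight at 30 C and loaded with no-wash calcium dye. Calcium flux read kinetically for 180 s after compound addition; responses flag agonists.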
D2 antag = D2 dopamine receptor (human) antagonism. P14416. HEK293 TREx D2 cells, calcium flux, dopamine EC80. inhibition, % at 10 µM. hit rate 2% among 340,000. AID 485344; in the data active = inhibition above about 30%; inactive = below that, where a call was filed; note: 0% is about no effect
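Compounds are added to dye-loaded, induced HEK293 T-REx cells coupled to calcium release via D2; after a 3 min kinetic read an EC80 dopamine stimulus is given and fluorescence is recorded for 3 more min.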
D2 PAM-2 = positive allosteric modulators of human D2 dopamine receptor; P14416; HEK293 T-REx D2, calcium flux, EC20 dopamine potentiation; potentiation, % at 10 µM; hit rate 0.34% among 340,000;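 active = potentiation over 3 SD above the plate norm, cut at about 30% in these data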; note: 0% is about no effect
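Primary screen. Calcium kinetics in induced HEK293 T-REx D2 cells: compound pre-addition 180 s, EC20 dopamine, 180 s more.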
Active calls of the source: *; ? = inconclusive; . = no result shown.

SMILES | D2 PAM-1 | D2 ag-1 | D2 ag-2 | D2 antag | D2 PAM-2
Nc1c(-c2nc(-c3cccs3)no2)nnn1-c1cccc(F)c1 | . | . | 1.0 | . | 6.8
COc1ccc(S(=O)(=O)/C(C#N)=C/Nc2ccccc2F)cc1 | -5.9 | 1.4 | -0.4 | 39.8* | -2.4
CN(c1ccccc1)S(=O)(=O)c1ccc(C(=O)NCc2ccccc2CN2CCCC2)cc1 | -37.2 | -1.7 | 0.5 | 0.3 | -20.0
O=C(COC(=O)c1ccc([N+](=O)[O-])o1)c1ccccc1 | 65.5* | 7.8 | 0.9 | 5.9 | -3.4
O=C(NCCN1CCOCC1)c1cccc(Br)c1 | -5.7 | 1.7 | . | . | .
COc1cccc(/C=C/C(=O)OCC(=O)c2ccc3c(c2)NC(=O)CO3)c1 | -4.7 | -0.1 | -0.2 | 42.1* | 17.1
Cc1ccc(S(=O)(=O)Cc2ccc(C(=O)NCCCN3CCCC3=O)o2)cc1 | 1.1 | -3.3 | 0.9 | 34.0* | -3.1
Cc1c(NC(=O)c2cccs2)cccc1-c1nc2cc(Cl)ccc2o1 | . | . | 0.1 | . | 13.7
Cc1cc(O)c(C(C)C)cc1NC(=O)Nc1ccc([N+](=O)[O-])cc1 | -18.0 | -2.7 | . | . | .
CC1(c2ccc(F)cc2)OC(=O)c2c1ccc1ccccc21 (stereo not drawn) | -2.4 | -0.9 | . | . | .
COc1cccc(-n2c(=O)c3sccc3n(CC(=O)NC3CCCC3)c2=O)c1 | -7.9 | -7.5 | -0.8 | -13.9 | 17.4
Fc1ccc(CSc2ncnc3c2oc2ccccc23)cc1 | 0.0 | 3.7 | 2.1 | 3.7 | 1.6
CNC(=O)C1CCC(Cn2c(=O)c3sccc3n(CC(=O)Nc3ccc(C)cc3C)c2=O)CC1 (stereo not drawn) | . | . | 0.8 | . | -9.2
O=C(NC1CCCC1)c1ccccc1-c1ccccc1 | -7.5 | -3.6 | 0.2 | -15.3 | -1.5
Cc1ccc(NC(=O)Cn2cc3c(n2)CCC(C)C3)cc1C (stereo not drawn) | . | . | 0.2 | . | -9.4
C#CCn1c(=NC(=O)c2ccc(S(=O)(=O)N3CCCc4ccccc43)cc2)sc2cc(S(N)(=O)=O)ccc21 | -23.2 | -0.6 | 2.6 | 47.5* | 10.6
COc1ccc(NC(=O)c2sc3nc[nH]c(=O)c3c2C)cc1OC | . | . | 0.4 | . | -9.3
CCN(C(=O)N(CC)c1ccccc1)c1ccccc1 | -0.3 | 4.8 | -0.5 | 42.5* | -9.6
Cn1c2ccc(F)cc2c2nnc(SCCN3CCOCC3)nc21 | -12.9 | -2.7 | -0.1 | 35.3* | 3.4
CCOc1ccc(CC(=O)NC2CC(=O)N(c3ccc(C)c(C)c3)C2)cc1 (stereo not drawn) | . | . | 0.7 | . | 17.8
Cc1ccc2nc(-c3cccc(NC(=O)CSc4ccc(Cl)cc4)c3)oc2c1 | . | . | 0.1 | . | 7.5
O=C1NC2(CCOc3ccccc32)C(=O)N1CC(=O)N(Cc1ccccc1)C1CCS(=O)(=O)C1 (stereo not drawn) | 5.3 | -1.6 | -0.5 | 40.4* | 23.7
Cc1cccc(NC(=S)NC(C)CCc2ccccc2)c1 (stereo not drawn) | -4.2 | -2.6 | 0.4 | -14.2 | -21.3
CCCCCCCCC(=O)N/N=C(\C)c1ccc(O)cc1O | -22.7 | -1.1 | -0.6 | 49.0* | -28.5
CCc1ccc(CN2CCc3nc(Nc4ccccc4)ncc3C2)cc1 | . | . | 1.8 | . | -3.8
SMILES | D2 PAM-1 | D2 ag-1 | D2 ag-2 | D2 antag | D2 PAM-2
Cc1cc2n(n1)SC(Nc1cccc3ccccc13)N2 (stereo not drawn) | 11.0 | -1.5 | 0.5 | -2.1 | 0.2
Cc1cc(C)c(C#N)c(SCS(=O)Cc2ccccc2)n1 (stereo not drawn) | -6.8 | 1.8 | -1.2 | -13.1 | -2.6
COc1cc(/C=C2\SC(=O)N(CC(=O)Nc3ccccc3F)C2=O)cc(Cl)c1O | 3.4 | 5.1 | 41.4* | 17.5 | -5.9
O=C(NCCCN1CCN(c2cccc(Cl)c2)CC1)C1(S(=O)(=O)c2ccc(Cl)cc2)CC1 | -38.2 | -0.2 | 15.1 | 34.6* | -18.2
CCOC(=O)c1c(C)oc2c1c(CN1CCN(C(=O)OCC)CC1)c(O)c1ccccc12 | 74.9* | ? | 0.7 | 4.5 | -2.6
Cc1cc(C(=O)N2CCC(C)CC2)on1 | -3.8 | 1.5 | 1.1 | -0.3 | 10.3
O=C(Nc1ccc(N2CCOCC2)c(Cl)c1)c1ccc2c(c1)OCCO2 | -4.4 | 5.5 | 2.3 | 30.5* | 19.0
O=C(Nc1ccnn1C1CCN(Cc2ccccc2OCCO)CC1)c1cccc(F)c1 | -32.7 | -0.2 | 0.7 | 40.5* | -13.0
CC1(c2ccccc2)NC(=O)N(CC(=O)N2CCOCC2)C1=O (stereo not drawn) | -15.9 | -3.4 | -0.4 | 0.3 | -3.2
CCOc1ccc(NC(=O)Cn2c(=O)oc3cc(S(=O)(=O)NC4CCCC4)ccc32)cc1 | . | . | -0.3 | . | 8.6
COC(=O)c1ccccc1NC(=O)c1c(C)oc2ncn(C)c(=O)c12 | . | . | -0.1 | . | 3.5
O=C(NCCN1CCc2ccccc2C1)C1CCN(S(=O)(=O)N2CCCCC2)CC1 | -6.0 | 1.6 | 34.1* | -3.7 | -10.2
COc1ccc(C)c(NC(=O)NCCc2cnc[nH]2)c1 | -27.4 | 0.3 | -0.1 | 37.7* | -10.4
COCc1cc(C)n(CC(=O)N2CCCC2)c(=O)c1C#N | -5.2 | 1.8 | 1.7 | 30.8* | -3.9
CCC1CCCCN1C(=O)N[C@@H](CCSC)C(=O)OC (stereo partly drawn) | -2.6 | -1.6 | 0.2 | 36.7* | -4.7
Cc1nc2ncnn2c(C)c1CCC(=O)N1CCN(c2cccc(Cl)c2)CC1 | . | . | . | . | -0.4
CC(=O)OCCNc1nc(-c2ccccc2)nc2ccccc12 | 0.0 | -5.6 | 1.4 | 38.0* | -0.6
Cc1ccc(C(=O)NCCn2cc(SCC(=O)Nc3cc(C)on3)c3ccccc32)cc1 | 1.1 | 4.5 | -0.7 | 32.5* | -26.4
Cc1ccc(C(=O)N2CCN(Cc3ccc4c(c3)OCO4)CC2)c(Cl)c1 | -8.8 | 2.1 | -0.6 | 72.6* | -29.7
CN(C)C=NC(=O)c1cc(C(=O)c2ccc(F)cc2)c[nH]1 | -4.5 | -0.9 | -0.1 | 5.4 | -0.6
COc1ccc(NC(=O)C2CCCN(c3cc(C)nc4ncnn34)C2)cc1 (stereo not drawn) | 3.2 | 2.1 | 0.3 | 30.1* | -11.0
CCOC(=O)Cn1nc(Cc2ccccc2)c2ccccc2c1=O | -6.7 | -5.9 | 0.4 | 13.0 | 42.7*
COCc1c(C(=O)NC2CCCCCC2)oc2ccccc12 | 10.4 | ? | 31.2* | 10.3 | -26.6
C=C(C)Cn1c(SCC(=O)O)nnc1-c1ccc(C(C)(C)C)cc1 | 8.1 | -2.1 | -0.3 | 30.2* | -3.9
CN1/C(=C/C=N/n2cnnc2)C(C)(C)c2ccccc21 | 1.9 | -0.5 | -1.0 | 56.3* | .
COc1ccc(S(=O)(=O)Nc2ccc3c(c2)N(C(C)=O)CCC3)cc1OC | -2.2 | 3.4 | -0.3 | 33.8* | 16.7
CN(c1ccccc1)S(=O)(=O)c1cccc(C(=O)NCc2ccccc2CN2CCCC2)c1 | -32.6 | -1.6 | 0.2 | 39.3* | -30.7
CCS(=O)(=O)N1Cc2ccccc2CC1C(=O)Nc1cccc(OC)c1 (stereo not drawn) | -1.6 | -2.1 | -0.5 | 34.4* | 0.5
COc1ccc(NC(=O)c2sc3nc4n(c(=O)c3c2C)CCC4)c(OC)c1 | . | . | -0.9 | . | -4.5

Bioassay records: PubChem, National Center for Advancing Translational Sciences (NCATS)
